Results on 64 compounds are retold here after ChEMBL document CHEMBL4513216, “Probing the Open Global Health Chemical Diversity Library for Multistage-Active Starting Points for Next-Generation Antimalarials” (ACS Infect Dis, 2020).

The structures appear in SMILES notation. About 8,600 (12%) of roughly 69,000 compounds showed an effect of 50% or more. Only a selection was taken, and strong results are over-represented in it overall.

The assay has as its system Plasmodium berghei. Description: Screen against P. berghei liver stage (PbLuc), transformed with Luciferase, at 10uM. It counts as functional, HepG2. The conditions noted are these: tested at 10 uM.
`O=C(c1cn(-c2cccc(Cl)c2F)nn1)N1CCCSCC1`: the INHIBITION was determined as -134%.
The result for `Cc1cnc2n(c1=O)C(CC(=O)NCc1cccs1)CS2` (centres undefined) reads 6.09%; that for `COc1ccccc1[C@@H]1CN(Cc2ccncc2)C[C@H]1C(=O)O`, -21.8%; that for `Cc1nn(C)c2nc(-c3ccccn3)nc(NCCC3CCCN3C)c12` (centres undefined), 11.2%.
Under `Cc1ccc(CN2CCN(Cc3nccn3C)[C@H]3CS(=O)(=O)C[C@H]32)o1` stands 24.9%; under `OC1(CNc2ccccc2)CCNCC1`, 20.9%; under `CCN(CC)c1ccc(CNS(=O)(=O)C2CCOCC2)cc1F`, 62.9%.
Under `Cc1n[nH]c(C)c1CC(=O)NCc1ccccc1Cl` stands 64.8%; under `CCOCC(=O)Nc1ccc(-n2ccc(C(N)=O)n2)cc1`, 10.8%; under `Brc1cc(CNCc2nnc3n2CCC3)cs1`, 13.9%.
Consider `CCCn1nnc(NCc2ccccc2OCc2ccc(Cl)cc2)n1`, for which the INHIBITION was -36.8%.
Under `Cc1cccc(Nc2nccnc2C2CCCN2CC(=O)N(C)C)n1` (centres undefined) stands 46.1%.
The result for `Cc1ccc(CN[C@@H]2CO[C@H](CNS(=O)(=O)c3ccccc3)[C@H]2O)cc1` reads 27.5%.
The result for `CN(Cc1noc(C(C)(C)C)n1)Cc1ccccc1N1CCCCC1` reads 90.4%; that for `CO[C@H]1CO[C@@]2(CCCN(S(=O)(=O)c3ccccc3)C2)C1`, 42.7%; that for `CCCc1n[nH]c(C2CN(C(=O)Cn3ccccc3=O)CCO2)n1` (centres undefined), 48.4%.
`CCS(=O)(=O)N1CCC2(CC1)CC(COC)N(c1ncccn1)C2` (centres undefined): the INHIBITION worked out at 65.6%.
The result for `c1cc(-c2cnc(C3CCNCC3)cn2)n[nH]1` reads 38.7%.
For the compound `Cc1c(CN2CCCC(C(=O)Nc3ccccc3)C2)cc(C#N)n1C` (centres undefined), the INHIBITION worked out at 74%.
Under `O=C(c1cccnc1)N1CCCC(c2ccnc3nccn23)C1` (centres undefined) stands 9.3875%.
Under `CCN(CC)C(=O)CN(C)C(=O)c1ccc(-c2ccsc2)nc1C` stands 59.5%.
For `CCc1nc(CNCC2CCCN2c2cccnn2)cs1` (centres undefined), the INHIBITION was 5.8%.
On to `Cc1c(C(C)NC2CCOCC2)cnn1-c1ccc(F)cc1F` (centres undefined), for which the INHIBITION is 22.3%.
Under `c1ccc(CNc2cc(C3CCCNC3)ccn2)nc1` (centres undefined) stands 7.775%; under `N#CCC(=O)NCc1nnc2n1CCN(Cc1cccs1)C2`, 0.164%.
Under `CN1[C@H](Cn2cccn2)C[C@@H]2CN(C(=O)Cc3cccs3)CC[C@@H]21` stands 37.4%; under `CCN(CC(=O)N(C)C)S(=O)(=O)c1cnc2c(c1)c(C)nn2C`, 51.1%.
Under `Cc1ccccc1C(=O)NC(C)CN1CCOC1=O` (centres undefined) stands 39.3%; under `c1cnn(CC2CCCN2Cc2cn3ccsc3n2)c1` (centres undefined), 28%.
As to `Cn1ncc2c1C(COCC1CC1)CN(Cc1ccco1)C2` (centres undefined), the INHIBITION was determined as 20.6%.
The result for `Cc1cc(N2CCCN(C(=O)Cc3cccnc3)CC2)ccn1` reads 58.6%.
For the compound `Cc1ccccc1C1(C(=O)NCCN2CCCC2)CCOCC1`, the INHIBITION is 44.8%.
The result for `O=C1Nc2ccccc2CC12CCCN2Cc1cccnc1` (centres undefined) reads -2.28%; that for `CC(=O)NCCC(Cc1ccccc1)c1ccco1` (centres undefined), -24.6%; that for `CSc1nccn1-c1cccc(C(=O)NCCC(=O)NC(C)C)c1`, 15.5%.
Under `CCCn1ncc(CN2C[C@@H]3CCCN3C[C@@H]2CCSC)c1C` stands 57.4%; under `CC(C)(C)NC(=O)c1cnc2n1CCCC2`, -107%.
The result for `Cc1noc(C)c1C(=O)NCCSCc1cccs1` reads 29.5%; that for `CC(C)c1noc(CCCC(=O)NCC2CCS(=O)(=O)C2)n1` (centres undefined), 21.6%.
As for `CCc1nnc2n1CCN(Cc1csc(Cc3ccccc3)n1)C2`, the INHIBITION is listed as 19.2%.
Under `COc1ncc(C(F)(F)F)c(C(=O)O)c1Cl` stands 24.2%; under `Cn1ccc(C(=O)N2CCCC2c2cc(CO)[nH]n2)n1` (centres undefined), 14.385%.
Under `CC(C)n1cc(C(=O)N2CCN(c3cccc(C(F)(F)F)c3)CC2)cn1` stands 62.8%.
Under `Cc1nc(C2CCCN2C(=O)c2csc3c2CCCC3)no1` (centres undefined) stands 15.3%.
`Cn1cc(C[C@H]2[C@H](O)CCN2CC2CCOCC2)cn1`: the INHIBITION is 6.6%.
Consider `COC(=O)CCNC(=O)c1nc(NS(=O)(=O)c2ccccc2)sc1C`, for which the INHIBITION is given as 32.2%.
The result for `CNC(=O)[C@H]1C[C@@H]2CN(C(=O)c3ccsc3)C[C@@H]2N1S(C)(=O)=O` reads 32.2%; that for `COC(=O)c1cnc2c(c(C)nn2C)c1OC`, 66.8%.
Consider `CN(Cc1cn(-c2ccccc2)nn1)C1CCCN(c2cccnn2)C1` (centres undefined), for which the INHIBITION is listed as -9.76%.
The result for `Cc1cnc(C(=O)N2CCOCC2c2ccccc2)cn1` (centres undefined) reads 43.6%.
Under `CN(C)c1cnnc(N2CCN(C(=O)CCC3CCCCC3)CC2)c1` stands 76.7%.
The result for `CC(C)Cc1cc(NC(=O)c2ccc(=O)[nH]n2)n(C)n1` reads 40.3%.
Take `CN(C)C(=O)Cn1cc(C(=O)NCCc2ccc(Cl)cc2Cl)nn1`: the INHIBITION is reported as -27.8%.
For the compound `c1csc(CN2Cc3nccn3CC(Cn3cncn3)C2)c1` (centres undefined), the INHIBITION is -22.1%.
Under `Cc1ccc2cc(C(=O)N3CCC(Nc4cccnn4)CC3)[nH]c2c1` stands 21.6%.
The result for `CC(C)Oc1ccc(CNC(=O)CC(F)(F)F)cc1F` reads -4.69%; that for `CN(C)CCOC1CC2(CCN(c3cnccn3)CC2)c2ccccc21` (centres undefined), 31.9%; that for `CC(C)NC(=O)N1CC[C@@H]2CN(Cc3ccccc3)S(=O)(=O)[C@@H]2CC1`, 31.8%.
Take `N[C@H]1CN(C(=O)CCc2ccccn2)C[C@@H]1c1ccccc1`: the INHIBITION turned out to be 37.6%.
On to `CNC(=O)[C@H]1C[C@@H]2CN(Cc3cccnc3OC)C[C@@H]2N1C(C)C`, for which the INHIBITION is 33.4%.
Under `NC(=O)C1CCN(Cc2cc3c(cc2Br)OCCO3)C1` (centres undefined) stands 71.3%; under `COCCCNS(=O)(=O)c1cccc(CSC)c1`, -15.7%.
Consider `Cc1ccc(CN2CCC3(CC2)CC(N2CCN(C)CC2)CO3)s1` (centres undefined), for which the INHIBITION amounted to 47.4%.
Consider `CS(=O)(=O)N1CC[C@@H]2[C@@H]1CCN2Cc1ccc2c(c1)OCO2`, for which the INHIBITION is listed as 7.5%.
